The values that follow come from PubChem BioAssay (NCI).

Several values for one entry are separate records, joined by “and”; a condition that tells them apart may be missing. Identical values can stand only once. The panel holds about 83,000 compounds, 20% with a hit somewhere; the sample as a whole holds those more often.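 Activity criterion: percent growth below 10, measured after cells in 96-well plates were exposed to a single compound concentration for 48 hours.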 Activity calls are given as the source filed them. Where a SMILES comes first, the peptide text is derived from it. The star is where a group is joined. Trt = c1ccc(C(c2ccccc2)(c2ccccc2)*)cc1; Cbz = O=C(OCc1ccccc1)*

The test system of the first assay is SR leukemia. The experiment in a line: NCI-60 one-dose screen, 48 h (100 = growth as untreated, 0 = no growth, -100 = all killed). The following applies: 10 µM unless noted.
On to `COc1cc(/C=C/C(C)=O)ccc1O`, for which the growth is 93.2% (inactive) and 89.3% (inactive).

Take `CC(C)(C)CC(C)(C)c1ccc(OCCSC(=N)N)cc1`: the growth is -37.7% (active).

Consider `COc1ccc(N=N/N=c2\sc3cc(OC)ccc3n2C)cc1`, for which the growth was 88.9% (inactive).

Consider `O=C(Oc1cccc2cccnc12)c1ccccc1`, for which the growth was 43.7% (inactive).

`S=C(NCCNC(=S)[S][Sn]([c]1ccccc1)([c]1ccccc1)[c]1ccccc1)[S][Sn]([c]1ccccc1)([c]1ccccc1)[c]1ccccc1`: the growth was 0.639% (active).

For `C[N+](C)=c1ccc2nc3c(cc(NCCCNc4cc5oc6cc(=[N+](C)C)ccc-6nc5c5ccccc45)c4ccccc43)oc-2c1`, the growth was 6.05% (active).

With `C[n+]1c(/C=C/c2ccc([N+](=O)[O-])cc2)ccc2ccccc21`, the growth was 82.7% (inactive).

Turning to `CCC(CCCN(CC)CCc1ccccc1)OC(=O)c1cc(OC)c(OC)c(OC)c1` (centres undefined), the growth was 78.7% (inactive).

Regarding `O=C(/C=C\c1ccccc1)N1c2ccccc2CC1c1c[nH]c2ccccc12` (centres undefined), the growth is 73.5% (inactive).

Regarding `OC(CNc1ccnc2cc(Cl)ccc12)CNc1ccnc2cc(Cl)ccc12`, the growth is 2.51% (active).

With `COC(=O)c1nc(=S)[nH]c(C(=O)OC)c1C(=O)c1ccccn1`, the growth is -3.79% (active).

Regarding `Cc1ccc(N=C=C(c2ccccc2)c2ccccc2)cc1`, the growth is 22.9% (inactive).

Regarding `NC(=S)N/N=C/c1ccc(Cl)s1`, the growth was 95.6% (inactive).

For the molecule `O=[N+]([O-])c1ccc2c(N=Nc3ccc4ccccc4c3O)c(O)cc(S(=O)(=O)O)c2c1`, the growth was 90.3% (inactive).

`CC(=Nc1ccc(N(C)C)cc1)c1ccccc1`: the growth is 32.6% (inactive).

`O=[N+]([O-])c1ccc(N=Nc2ccc(O)cc2O)cc1`: the growth was 16.6% (inactive).

Consider `CCC(CC)COC(=O)c1ccc(O)c(O)c1`, for which the growth is 18.6% (inactive).

Consider `CCC(c1cccc(O)c1)C(CC)c1cccc(O)c1` (centres undefined), for which the growth is 16.5% (inactive).

In the case of `COC(=O)C(CSC(c1ccccc1)(c1ccccc1)c1ccccc1)NC(=O)C(CC(N)=O)NC(=O)OCc1ccccc1` (stereo not drawn) (Cbz-Asn-Cys(Trt)-OMe; configuration not given here), the growth was -43.7% (active).

Turning to `CCC(=O)Sc1ccccc1C(=O)Nc1ccc(Cl)cc1`, the growth is 26.3% (inactive).

On to `Nc1ncnc2c1ncn2C1OC(CO)C(O)C1O` (centres undefined), for which the growth is 98.7% (inactive) and 21% (inactive) and 87.3% (inactive).

Consider `Cc1ccc2c(ccc3c[n+]4c5ccccc5ccc4n32)c1`, for which the growth was -12.5% (active).

For the molecule `O=C(Nc1ccc(F)cc1)ON=C1CCCCC1`, the growth is 84.9% [100 µM] (inactive).

In the case of `CC1=CC(O)C2CC1C2(C)C` (centres undefined), the growth was 101% (inactive) and 97.3% (inactive).

As for `O=C(CC1(O)C(=O)Nc2c(Cl)ccc(Cl)c21)c1ccc(Cl)cc1Cl` (centres undefined), the growth is 86.9% (inactive).

Consider `O=C1N[C@H]2[C@H](CS[C@H]2CCCCC(=O)N(CCP(c2ccccc2)c2ccccc2)CCP(c2ccccc2)c2ccccc2)N1`, for which the growth is 102% (inactive).

On to `C=C(Cl)C(=NC(C)(C)C)Nc1ccccc1C`, for which the growth is 1.56% (active).

On to `Cc1ccnc(NC(c2ccccc2)c2ccc3cccnc3c2O)c1` (centres undefined), for which the growth is 10% (inactive).

For the molecule `Cc1cc2nc(CS)[nH]c2cc1C`, the growth was 45.9% (inactive).

Turning to `O=C(O)C1C2CC3C(OC(=O)C31)C2Br` (centres undefined), the growth was 97.3% (inactive) and 101% (inactive).

`Cc1ccnc2c1ccc1c(C)ccnc12`: the growth was 4.34% (active).

Regarding `COc1ccccc1/C=C\C(=O)c1ccccc1`, the growth was 15.3% (inactive).

The next assay has as its system RPMI-8226 leukemia. Described as above. The following applies: 10 µM unless noted.
As to `COc1cc(/C=C/C(C)=O)ccc1O`, the growth is 116% (inactive).

As to `CC(C)(C)CC(C)(C)c1ccc(OCCSC(=N)N)cc1`, the growth was 2.8% (active).

Turning to `COc1ccc(N=N/N=c2\sc3cc(OC)ccc3n2C)cc1`, the growth is 77.3% (inactive).

Regarding `O=C(Oc1cccc2cccnc12)c1ccccc1`, the growth was 83.3% (inactive) and 113% (inactive).

As to `S=C(NCCNC(=S)[S][Sn]([c]1ccccc1)([c]1ccccc1)[c]1ccccc1)[S][Sn]([c]1ccccc1)([c]1ccccc1)[c]1ccccc1`, the growth is -24% (active).

Regarding `C[N+](C)=c1ccc2nc3c(cc(NCCCNc4cc5oc6cc(=[N+](C)C)ccc-6nc5c5ccccc45)c4ccccc43)oc-2c1`, the growth was 2.21% (active).

On to `C[n+]1c(/C=C/c2ccc([N+](=O)[O-])cc2)ccc2ccccc21`, for which the growth was 102% (inactive).

`CCC(CCCN(CC)CCc1ccccc1)OC(=O)c1cc(OC)c(OC)c(OC)c1` (centres undefined): the growth was 85% (inactive).

Take `O=C(/C=C\c1ccccc1)N1c2ccccc2CC1c1c[nH]c2ccccc12` (centres undefined): the growth is 55.9% (inactive).

Turning to `OC(CNc1ccnc2cc(Cl)ccc12)CNc1ccnc2cc(Cl)ccc12`, the growth is 92.6% (inactive).

As for `COC(=O)c1nc(=S)[nH]c(C(=O)OC)c1C(=O)c1ccccn1`, the growth is 52.8% (inactive).

Consider `Cc1ccc(N=C=C(c2ccccc2)c2ccccc2)cc1`, for which the growth is 16.6% (inactive).

On to `NC(=S)N/N=C/c1ccc(Cl)s1`, for which the growth was 100% (inactive).

Consider `O=[N+]([O-])c1ccc2c(N=Nc3ccc4ccccc4c3O)c(O)cc(S(=O)(=O)O)c2c1`, for which the growth is 96.8% (inactive).

For `CC(=Nc1ccc(N(C)C)cc1)c1ccccc1`, the growth was 7.42% (active).

As to `O=[N+]([O-])c1ccc(N=Nc2ccc(O)cc2O)cc1`, the growth was 43% (inactive).

`CCC(CC)COC(=O)c1ccc(O)c(O)c1`: the growth is 35.1% (inactive).

For `CCC(c1cccc(O)c1)C(CC)c1cccc(O)c1` (centres undefined), the growth was 31.6% (inactive).

`COC(=O)C(CSC(c1ccccc1)(c1ccccc1)c1ccccc1)NC(=O)C(CC(N)=O)NC(=O)OCc1ccccc1` (stereo not drawn) (Cbz-Asn-Cys(Trt)-OMe; configuration not given here): the growth is 2.8% (active).

Take `CCC(=O)Sc1ccccc1C(=O)Nc1ccc(Cl)cc1`: the growth is 35% (inactive).

Regarding `Nc1ncnc2c1ncn2C1OC(CO)C(O)C1O` (centres undefined), the growth was 101% (inactive) and 77.5% (inactive) and 112% (inactive).

For `Cc1ccc2c(ccc3c[n+]4c5ccccc5ccc4n32)c1`, the growth is 31.7% (inactive).

For `O=C(Nc1ccc(F)cc1)ON=C1CCCCC1`, the growth is 93.9% [100 µM] (inactive).

For the molecule `CC1=CC(O)C2CC1C2(C)C` (centres undefined), the growth is 111% (inactive) and 107% (inactive).

`O=C(CC1(O)C(=O)Nc2c(Cl)ccc(Cl)c21)c1ccc(Cl)cc1Cl` (centres undefined): the growth is 99.9% (inactive).

For `O=C1N[C@H]2[C@H](CS[C@H]2CCCCC(=O)N(CCP(c2ccccc2)c2ccccc2)CCP(c2ccccc2)c2ccccc2)N1`, the growth was 57% (inactive).

Take `C=C(Cl)C(=NC(C)(C)C)Nc1ccccc1C`: the growth was 75.1% (inactive).

As to `Cc1ccnc(NC(c2ccccc2)c2ccc3cccnc3c2O)c1` (centres undefined), the growth is 51.5% (inactive).

As for `Cc1cc2nc(CS)[nH]c2cc1C`, the growth is 28.7% (inactive).

As to `O=C(O)C1C2CC3C(OC(=O)C31)C2Br` (centres undefined), the growth is 102% (inactive) and 106% (inactive).

With `Cc1ccnc2c1ccc1c(C)ccnc12`, the growth was 17.4% (inactive).

For the molecule `COc1ccccc1/C=C\C(=O)c1ccccc1`, the growth was -13.3% (active).
